Assay outcomes (PubChem)
NALP3 yeast inh – blocks the NALP3 inflammasome reconstituted in yeast; inhibition, % at 10 µM; 330,000 compounds, 0.39% hits; Yeast reconstituted NLRP3/ASC/caspase-1, beta-gal luminescence, 24 h;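 active = inhibition of 50% or more; inactive = inhibition below 50%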;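 note: plate controls were induced DMSO wells for no effect and uninduced yeast grown without galactose for full effect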
SUMO Mot1 rescue – inhibitors of SUMOylation pathway: yeast Mot1-301 growth rescue; growth rescue, % at 18.8 µM; S. cerevisiae Mot1-301 growth rescue, ATP luminescence, 38.5C; percent above DMSO median, 100 means doubled; 320,000 compounds, 1% hits;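 active = every valid replicate shows activation above 250% relative to neutral control wells; inactive = the rest, any valid replicate at or below 250%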;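 note: OY570 slx delta 5 strain wells were the positive control but not used for scaling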
CHT block – human CHT choline transport inhibition; Q9GZV3; CHT-expressing cells, membrane potential dye, choline response; active compounds read low; B-score at 10 µM; 310,000 compounds, 0.86% hits; AID 488975;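 active = B-score over 3 SD under the library average, and starting fluorescence ratio not unusually high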;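 note: choline stimulus applied at its EC90 after an EC20 pre-addition; B-score computed on integrated fluorescence ratio after choline addition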
Target sequence (Q9GZV3 whole entry, looked up): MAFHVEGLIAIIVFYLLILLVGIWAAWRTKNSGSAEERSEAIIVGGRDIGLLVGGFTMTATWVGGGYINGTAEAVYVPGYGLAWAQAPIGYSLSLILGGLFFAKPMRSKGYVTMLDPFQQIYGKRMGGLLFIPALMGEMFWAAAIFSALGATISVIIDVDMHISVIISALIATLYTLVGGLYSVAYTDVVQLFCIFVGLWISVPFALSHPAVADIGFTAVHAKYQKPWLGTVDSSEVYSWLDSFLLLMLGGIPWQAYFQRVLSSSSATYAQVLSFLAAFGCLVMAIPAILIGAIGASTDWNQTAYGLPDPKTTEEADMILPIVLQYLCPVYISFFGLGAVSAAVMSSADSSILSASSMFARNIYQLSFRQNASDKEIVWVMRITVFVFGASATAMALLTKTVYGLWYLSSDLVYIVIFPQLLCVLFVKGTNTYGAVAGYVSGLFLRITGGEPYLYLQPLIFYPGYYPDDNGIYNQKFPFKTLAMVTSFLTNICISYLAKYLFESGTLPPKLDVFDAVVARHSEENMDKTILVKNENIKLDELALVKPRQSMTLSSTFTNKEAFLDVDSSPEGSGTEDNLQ
CHT PAM – allosterically activates the human high affinity choline transporter | CHT-expressing cells, membrane potential dye, choline EC20; active compounds read high; LV-AA mutant CHT in HEK293 cells | 310,000 compounds, 0.49% hits | B-score at 10 µM | Q9GZV3 | AID 488977;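 active = initial fluorescence not abnormally high and integrated response B-score, plate-corrected, over 3 SD above library mean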
Bfl-1 A1 inh – inhibitors of the anti-apoptotic protein A1, read as caspase activation; MEF A1-2A-BIM cells, Caspase-Glo 3/7 luminescence, 3 h; percent of clofoctol response, vehicle zero; 330,000 compounds, 0.066% hits; caspase activation, % (test concentration not listed); AID 2462;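 active = over half of replicate activation scores above 10%, or exactly half above 10 with the replicate mean above 10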
NALP1 yeast inh – NALP1 inhibition. S. cerevisiae NALP1/ASC/caspase-1 growth, X-gal OD620, 72 h. inhibition, % at 10 µM. 280,000 compounds, 0.61% hits. AID 2071; in the data active = inhibition mostly above about 24%, no sharp cut-off; inactive = mostly below about 32%
CHT block conf – confirmation of human choline transporter CHT inhibitors | CHT-expressing cells, choline membrane potential dye; LV-to-AA substituted CHT, HEK293 cells | shares compounds with CHT block | 2,400 compounds, 70% hits | CHT activity remaining % of control (active compounds read low), % at 10 µM;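 active = choline transporter activity left, mean of duplicates at 10 µM, below buffer-only control mean minus 3 SD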;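 note: depolarization triggered by choline at its EC90 following an EC20 pre-addition; 0% = hemicholinium-3 full block and 100% = buffer-only control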
HEK293 MPD ctr – activity in parental HEK293 cells lacking CHT. 2,400 compounds, 4% hits. shares compounds with CHT block. membrane potential dye, choline response; active = decrease or increase beyond buffer ±3SD. membrane potential ratio readout (active if shifted either direction beyond buffer ±3SD; no single direction) at 10 µM;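 note: parental cells lack the transporter so any hit is non-specific; ratio is peak minus trough fluorescence over baseline after EC90 choline challenge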
* hit, by the source's call. Rows were chosen to be rich in hits. Some 3% of all compounds tested hit in one or more screens of this group.

How did O=C(Cc1ccc(S(=O)(=O)N2CCOCC2)s1)NCCOc1ccccc1 do in these assays?
NALP3 yeast inh: 2; SUMO Mot1 rescue: -5; CHT block: inactive; CHT PAM: inactive; Bfl-1 A1 inh: 1

How did CO/N=C/C(=N\Nc1ccc(OC)cc1)C(=O)c1ccc(OC)cc1 do in these assays?
NALP3 yeast inh: 13; SUMO Mot1 rescue: -6; CHT block: inactive; CHT PAM: inactive; Bfl-1 A1 inh: 0; NALP1 yeast inh: -6

Results for CC1CCCCN1CCCNC(=O)c1nn(C)c2c1CSc1ccccc1-2 (configuration not stated) ?
NALP3 yeast inh: -3; SUMO Mot1 rescue: 14; CHT block: -7.6*; CHT PAM: inactive; Bfl-1 A1 inh: 0; NALP1 yeast inh: 27; CHT block conf: 8.6%*; HEK293 MPD ctr: inactive

How did CC1CCCC2(C1)NC(=S)N(c1ccccc1)N2 (configuration not stated) do in these assays?
NALP3 yeast inh: 23; SUMO Mot1 rescue: 122; CHT block: inactive; CHT PAM: inactive; Bfl-1 A1 inh: -1; NALP1 yeast inh: 6

Results for COc1ccc(C)cc1NC(=O)c1ccccc1NS(=O)(=O)c1ccc(Cl)s1 ?
NALP3 yeast inh: -4; SUMO Mot1 rescue: 20; CHT block: -7.5*; CHT PAM: inactive; Bfl-1 A1 inh: 0; NALP1 yeast inh: 12; CHT block conf: 15%*; HEK293 MPD ctr: inactive

How did Cc1ccc(C)c(N2C(=O)C3C4C=CC(CC4)C3C2=O)c1 (configuration not stated) do in these assays?
NALP3 yeast inh: 4; SUMO Mot1 rescue: 47; CHT block: inactive; CHT PAM: inactive; Bfl-1 A1 inh: 0; NALP1 yeast inh: 9

Results for COc1ccc2nc(C)c3c(c2c1)OC(C)C3 (configuration not stated) ?
NALP3 yeast inh: 22; SUMO Mot1 rescue: -34; CHT block: inactive; CHT PAM: inactive; Bfl-1 A1 inh: 0; NALP1 yeast inh: -18

How did COc1ccc(NC(=O)N2CCC(n3cnc4ccccc43)CC2)cc1 do in these assays?
NALP3 yeast inh: 12; SUMO Mot1 rescue: 1; CHT block: -5.8*; CHT PAM: inactive; Bfl-1 A1 inh: 1; NALP1 yeast inh: 6; CHT block conf: 37%*; HEK293 MPD ctr: inactive

Results for CCOc1ccccc1NC(=O)CSc1nnc(CNC(=O)c2cccs2)o1 ?
NALP3 yeast inh: 12; SUMO Mot1 rescue: -11; CHT block: inactive; CHT PAM: inactive; Bfl-1 A1 inh: 0; NALP1 yeast inh: 2

How did CC(=O)c1cccc(NC(=O)Cn2cnc(S(=O)(=O)N3CCC(C)CC3)c2)c1 do in these assays?
NALP3 yeast inh: 0; SUMO Mot1 rescue: 11; CHT block: inactive; CHT PAM: inactive; Bfl-1 A1 inh: 0; NALP1 yeast inh: 14

Results for O=C(CN1CCC(NC(=O)c2ccccc2F)CC1)Nc1ccc2c(c1)OCCO2 ?
NALP3 yeast inh: 1; SUMO Mot1 rescue: 15; CHT block: -5*; CHT PAM: inactive; Bfl-1 A1 inh: -1; NALP1 yeast inh: 1; CHT block conf: inactive; HEK293 MPD ctr: inactive

How did CCOC(=O)c1c(NC(=O)CSc2nnc(-c3cccc(C)c3)n2CC)sc(C(C)=O)c1C do in these assays?
NALP3 yeast inh: 5; SUMO Mot1 rescue: -3; CHT block: inactive; CHT PAM: inactive; Bfl-1 A1 inh: 0; NALP1 yeast inh: -4

What do the screens show for `O=C(CSc1ccccc1F)NC(=O)c1ccccc1Br`?
NALP3 yeast inh: 15; SUMO Mot1 rescue: 21; Bfl-1 A1 inh: 0

What do the screens show for `O=C(N/N=C\c1ccc(O)c([N+](=O)[O-])c1)C1COc2ccccc2O1` (configuration not stated)?
NALP3 yeast inh: -34; SUMO Mot1 rescue: 87; CHT block: inactive; CHT PAM: inactive; Bfl-1 A1 inh: 0; NALP1 yeast inh: -2

How did O=S(=O)(NC1CCSc2ccccc21)c1ccc(Cl)nc1 (configuration not stated) do in these assays?
NALP3 yeast inh: 21; SUMO Mot1 rescue: -13; CHT block: inactive; CHT PAM: inactive; Bfl-1 A1 inh: 0; NALP1 yeast inh: 9

Results for C=CCC[C@H](Cc1ccc(F)cc1)C(=O)OC[C@@H](Cc1c[nH]c2ccccc12)NC(=O)[C@@H](CC=C)CC(=O)NCCO ?
NALP3 yeast inh: 11; SUMO Mot1 rescue: 2; Bfl-1 A1 inh: 0

What do the screens show for `O=C(C[n+]1cc(Br)cc2ccccc21)c1ccc(Br)cc1`?
NALP3 yeast inh: 25; SUMO Mot1 rescue: -10; CHT block: -5.7*; CHT PAM: inactive; Bfl-1 A1 inh: 0; NALP1 yeast inh: 6; CHT block conf: 30%*; HEK293 MPD ctr: inactive

Results for Nc1ccccc1C(=O)NC1CCCNC1=O (configuration not stated) ?
NALP3 yeast inh: -6; SUMO Mot1 rescue: -28; CHT block: -16*; CHT PAM: inactive; Bfl-1 A1 inh: -1; CHT block conf: inactive; HEK293 MPD ctr: inactive

What do the screens show for `COc1ccc(Cn2c(=O)c3[nH]cnc3n(-c3ccccc3C)c2=O)cc1`?
NALP3 yeast inh: 4; SUMO Mot1 rescue: -9; CHT block: -5.5*; CHT PAM: inactive; Bfl-1 A1 inh: -1; NALP1 yeast inh: -4; CHT block conf: 56%*; HEK293 MPD ctr: inactive

What do the screens show for `Cc1ccc(S(=O)(=O)CCC(=O)OC(C)C(=O)N2CCc3ccccc32)cc1` (configuration not stated)?
NALP3 yeast inh: 12; SUMO Mot1 rescue: 17; CHT block: -7.4*; CHT PAM: inactive; Bfl-1 A1 inh: 1; CHT block conf: 37%*; HEK293 MPD ctr: inactive

How did O=C1c2ccccc2C(=O)c2c(Nc3ccc(CCO)cc3)ccc(O)c21 do in these assays?
NALP3 yeast inh: 25; SUMO Mot1 rescue: -13; CHT block: -7.4*; CHT PAM: inactive; Bfl-1 A1 inh: -1; NALP1 yeast inh: 33; CHT block conf: 67%*; HEK293 MPD ctr: inactive

What do the screens show for `Fc1ccc(-c2nc3c(-c4ccc(F)cc4)cnn3cc2CCN2CCOCC2)cc1`?
NALP3 yeast inh: 17; SUMO Mot1 rescue: 8; CHT block: -6.6*; CHT PAM: inactive; Bfl-1 A1 inh: 2; NALP1 yeast inh: -4; CHT block conf: 59%*; HEK293 MPD ctr: inactive
